Results on 25 compounds are retold here after the supplement of paper PMC10127200.

Assay in all cases: Euclidean distance of Cell Painting phenotypic profile (signed KS, 77 features) to DMSO centroid (dimensionless distance); 5 or 10 uM (library dependent); higher = stronger phenotypic change vs DMSO (phenoactivity)
What all share (conditions): 48 h

One assay deals with 786-O. The method in brief:
(§1)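 Phenoactivity is defined as the Euclidean distance from a compound profile to the median vehicle profile. Each profile comprised 77 Harmony features, scored as signed Kolmogorov-Smirnov statistics versus same-plate vehicle wells, then plate-position corrected, correlation-weighted and replicate-averaged at the top dose. Five cancer lines and one healthy fibroblast line were exposed to library compounds for 48 h at 10 or 5 uM (0.1% DMSO final).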

The subject of the next assay is A549. Put shortly: as §1
The subject of the next assay is DU145. The method in brief:
as §1

Another assay relates to FB. Put shortly:
as §1

The next assay has as its system HEPG2. Put shortly: as §1
In the next assay the test system is OVCAR4. The method in brief:
as §1

Where a name gives a salt, the structure may show the parent alone.

In the case of `CC(C(=O)O)c1cccc(Oc2ccccc2)c1` (stereo not given) [Fenoprofen Calcium], the Euclidean distance in the assay with 786-O amounted to 0.95; in the assay with A549 it was 0.634; in the assay with DU145 it was 0.599; with FB, 0.997; with HEPG2, 1.16; in the assay with OVCAR4, 1.97.

For `CC(C)(C)[N+]([O-])=Cc1ccc(S(=O)(=O)O)cc1S(=O)(=O)O`, the Euclidean distance came to 1.04 in the assay with 786-O; 1.8 with A549; 0.995 with DU145; 1.52 in the assay with FB; 1.43 with HEPG2; 1.57 with OVCAR4.

`C[C@H]1O[C@@H](O[C@H]2CC[C@@]3(C)[C@@H](CC[C@]4(C)[C@@H]3C=C[C@]35OC[C@@]6(CCC(C)(C)C[C@H]63)[C@H](O)C[C@]54C)[C@]2(C)CO)[C@H](O)[C@@H](O[C@@H]2O[C@H](CO)[C@@H](O)[C@H](O)[C@H]2O)[C@H]1O` [Saikosaponin D]: the Euclidean distance was 2.45 in the assay on 786-O; 2.4 in the assay with A549; 5.79 in the assay on DU145; 1.95 in the assay on FB; 4.11 with HEPG2; 2.92 in the assay on OVCAR4.

Turning to `C/C(=C\c1ccc(C(=O)O)cc1)c1ccc2c(c1)C(C)(C)CCC2(C)C` [TTNPB (Arotinoid Acid)], the Euclidean distance in the assay with 786-O is 0.687; in the assay with A549, 1.39; in the assay with DU145 it was 1.07; in the assay with FB, 2.49; with HEPG2 it was 1.61; with OVCAR4 it was 1.35.

As for `O=c1ccc2ccc(O)c(O)c2o1` [Daphnetin], the Euclidean distance in the assay with 786-O amounted to 1.49; with A549, 0.859; in the assay with DU145, 0.975; in the assay on FB, 1.15; in the assay on HEPG2 it was 1.18; in the assay with OVCAR4, 0.972.

On to `NC(=O)c1ccccc1O` [Salicylamide], for which the Euclidean distance in the assay with 786-O amounted to 1.39; in the assay on A549 it was 1.58; with DU145, 1.56; with FB, 1.4; with HEPG2, 0.71; in the assay on OVCAR4, 2.3.

Take `CC(C)c1cc(-c2n[nH]c(=O)n2-c2ccc3c(ccn3C)c2)c(O)cc1O` [Ganetespib (STA-9090)]: the Euclidean distance in the assay on 786-O was 3.55; in the assay with A549 it was 2.86; with DU145 it was 4.37; with FB, 2.43; in the assay with HEPG2 it was 3.34; with OVCAR4, 2.93.

Turning to `C=CCc1ccc(O)c(OC)c1` [Eugenol], the Euclidean distance in the assay on 786-O amounted to 0.982; with A549 it was 1.21; in the assay on DU145, 0.897; in the assay with FB it was 0.958; in the assay on HEPG2 it was 0.497; in the assay with OVCAR4 it was 1.51.

Turning to `CCOC(=O)[C@H](CCc1ccccc1)N[C@@H](C)C(=O)N1Cc2cc(OC)c(OC)cc2C[C@H]1C(=O)O` [Moexipril HCl], the Euclidean distance in the assay with 786-O is 1.48; in the assay with A549, 1.49; in the assay on DU145, 1.02; with FB it was 0.74; with HEPG2 it was 2.35; with OVCAR4, 1.78.

Turning to `CC#CC(=O)N1CC[C@@H](n2c(=O)n(-c3ccc(Oc4ccccc4)cc3)c3c(N)ncnc32)C1` [ONO-4059 (GS-4059) hydrochloride], the Euclidean distance in the assay with 786-O came out at 1.09; in the assay with A549 it was 0.871; in the assay on DU145, 1.8; with FB, 1.99; with HEPG2, 0.863; with OVCAR4 it was 0.627.

For `CC1(C)CCC[C@]2(C)[C@H]3CC(=O)O[C@]3(C)CC[C@@H]12` [Sclareolide], the Euclidean distance in the assay with 786-O turned out to be 1.98; in the assay on A549, 1.52; in the assay with DU145, 1.35; with FB, 0.844; in the assay with HEPG2, 1.58; in the assay on OVCAR4 it was 1.36.

As to `CC(C)N(CC[C@H](c1ccccc1)c1cc(CO)ccc1O)C(C)C`, the Euclidean distance with 786-O was found to be 1.1; with A549, 0.675; in the assay with DU145 it was 0.538; in the assay with FB, 0.842; in the assay with HEPG2, 1.02; in the assay on OVCAR4, 1.05.

Consider `C#Cc1cccc(Nc2ncnc3cc4c(cc23)OCCOCCOCCO4)c1` [Icotinib], for which the Euclidean distance in the assay on 786-O was 1.83; in the assay on A549 it was 1.46; in the assay on DU145, 1.62; in the assay on FB, 1.18; with HEPG2, 1.35; in the assay with OVCAR4, 1.32.

As for `N#Cc1ccc2[nH]cc(CCCCN3CCN(c4ccc5oc(C(N)=O)cc5c4)CC3)c2c1` [Vilazodone HCl], the Euclidean distance in the assay on 786-O was found to be 2.53; in the assay on A549, 2.23; in the assay on DU145, 1.66; in the assay on FB it was 1.66; in the assay on HEPG2 it was 2.24; with OVCAR4, 1.77.

Consider `C[C@H](NC(=O)CCC(F)(F)F)C(=O)N[C@@H]1C(=O)N(CCO)c2ncccc2-c2ccccc21`, for which the Euclidean distance with 786-O stood at 0.859; with A549 it was 0.929; in the assay on DU145 it was 1.3; in the assay with FB it was 0.741; in the assay on HEPG2 it was 0.66; in the assay with OVCAR4, 1.09.

As for `C=CCNC1=C2C[C@@H](C)C[C@H](OC)[C@H](O)[C@@H](C)/C=C(\C)[C@H](OC(N)=O)[C@@H](OC)/C=C\C=C(/C)C(=O)NC(=CC1=O)C2=O`, the Euclidean distance in the assay on 786-O turned out to be 2.85; in the assay on A549 it was 2.95; in the assay on DU145 it was 4.51; in the assay with FB, 3.47; with HEPG2, 3.86; in the assay on OVCAR4, 2.72.

For `CCCCCc1ccc(C)cc1O` [Amylmetacresol], the Euclidean distance with 786-O stood at 0.732; in the assay on A549, 0.727; in the assay on DU145 it was 0.517; with FB it was 0.859; with HEPG2, 0.412; with OVCAR4, 0.661.

For `Nc1ccc(C(=O)O)c(O)c1` [4-Aminosalicylic acid], the Euclidean distance with 786-O came out at 0.634; with A549, 0.798; with DU145, 2.33; with FB, 0.835; with HEPG2 it was 0.517; in the assay with OVCAR4, 0.799.

For the compound `O=C(c1cc(Cc2n[nH]c(=O)c3ccccc23)ccc1F)N1CCN(C(=O)C2CC2)CC1`, the Euclidean distance in the assay with 786-O came to 1.56; in the assay on A549, 1.23; with DU145, 0.958; in the assay on FB, 1.7; in the assay with HEPG2 it was 1.21; with OVCAR4, 1.11.

For `CC1(C)CCC(c2ccc(Cl)cc2)=C(CN2CCN(c3ccc(C(=O)NS(=O)(=O)c4ccc(N[C@H](CCN5CCOCC5)CSc5ccccc5)c(S(=O)(=O)C(F)(F)F)c4)cc3)CC2)C1` [ABT-263 (Navitoclax)], the Euclidean distance in the assay with 786-O was 1.75; in the assay on A549, 2.22; with DU145 it was 1.24; with FB it was 1.16; with HEPG2 it was 1.25; in the assay on OVCAR4 it was 0.98.

In the case of `CCN(Cc1ccncc1)C(=O)C(CO)c1ccccc1` (stereo not given) [Tropicamide], the Euclidean distance was found to be 1.11 in the assay on 786-O; 1.27 in the assay with A549; 1.8 in the assay with DU145; 1.01 with FB; 0.684 with HEPG2; 1.3 with OVCAR4.

Consider `C[C@H](CCC(=O)O)[C@H]1CC[C@H]2[C@@H]3[C@H](O)C[C@@H]4C[C@H](O)CC[C@]4(C)[C@H]3CC[C@]12C` [Chenodeoxycholic Acid], for which the Euclidean distance in the assay with 786-O came out at 0.805; in the assay on A549, 0.691; with DU145, 0.826; with FB, 0.881; with HEPG2 it was 0.737; in the assay on OVCAR4, 1.08.

Take `Cc1ccc(NC(=O)c2ccc(CN3CCN(C)CC3)cc2)cc1Nc1nccc(-c2cccnc2)n1` [Imatinib (STI571)]: the Euclidean distance in the assay with 786-O came out at 1.85; in the assay on A549, 1.68; in the assay on DU145 it was 1.9; with FB it was 2.04; with HEPG2 it was 1.78; in the assay on OVCAR4 it was 1.48.

As for `O=C1CCc2cc(OCCCCc3nnnn3C3CCCCC3)ccc2N1` [Cilostazol], the Euclidean distance in the assay with 786-O is 1.11; in the assay on A549, 0.94; with DU145, 1.56; in the assay with FB, 1.21; in the assay with HEPG2, 0.849; in the assay on OVCAR4, 1.26.

Regarding `N#CC(=C(/N)Sc1ccccc1N)/C(C#N)=C(\N)Sc1ccccc1N`, the Euclidean distance with 786-O was 1.54; in the assay with A549, 1.18; in the assay on DU145, 0.907; in the assay with FB, 1.57; with HEPG2, 1.81; in the assay on OVCAR4, 1.48.
